Source: PubChem BioAssay (National Center for Advancing Translational Sciences (NCATS))
Hits are enriched below; roughly 10% of the tested compounds scored in any of these assays.
ELG1 repair inh = qHTS screen for small molecules that inhibit ELG1-dependent DNA repair in human embryonic kidney (HEK293T) cells expressing luciferase-tagged ELG1 | Potency, µM (titrated, usually from 46.1 µM), inactives show top-dose activity change, negative = inhibition, usual class: inhibitors | AID 504467, 2011 | 2.3% of 330,000 active | HEK293T ELG1-luciferase reporter, luminescence, 16 h; DNA damage induced by 5-fluorouridine; also: % is scaled to controls: 0 for no effect and ±100 for the full control effect; nearly all actives have a fitted effect of over 55% in size
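DMSO vehicle served as the neutral condition. Each well held 2,000 cells given 5-fluorouridine plus compound; after 16 hr at 37 °C/5% CO2, ONE-Glo was added and luciferase measured 30 min later.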
MCF10A rerep = A quantitative high throughput screen for small molecules that induce DNA re-replication in MCF 10a normal breast cells. AID 624296, 2012. MCF 10A DNA re-replication, Hoechst nuclear intensity, 48 h. 2.9% of 350,000 active. Potency, µM (titrated, usually from 46.1 µM), inactives show at the highest dose activity, positive = re-replication, usual class: activators; also: % of control where 0% means no effect; nearly all actives have a fitted effect of over 50% in size
RORg inh = qHTS for inhibitors of ROR gamma transcriptional activity; Potency, µM (highest dose often 53.6 µM), inactives show top-dose activity change, negative = inhibition, usual class: inhibitors; Nuclear receptor ROR-gamma (Mus musculus), P51450; Drosophila S2 Gal4-RORgamma UAS-luciferase reporter, 20 h; 5.4% of 310,000 active; also: % is scaled to controls: 0 for no effect and ±100 for the full control effect; nearly all actives have a fitted effect of over 60% in size
Target sequence (P51450 whole entry, looked up, the tested form may be a part): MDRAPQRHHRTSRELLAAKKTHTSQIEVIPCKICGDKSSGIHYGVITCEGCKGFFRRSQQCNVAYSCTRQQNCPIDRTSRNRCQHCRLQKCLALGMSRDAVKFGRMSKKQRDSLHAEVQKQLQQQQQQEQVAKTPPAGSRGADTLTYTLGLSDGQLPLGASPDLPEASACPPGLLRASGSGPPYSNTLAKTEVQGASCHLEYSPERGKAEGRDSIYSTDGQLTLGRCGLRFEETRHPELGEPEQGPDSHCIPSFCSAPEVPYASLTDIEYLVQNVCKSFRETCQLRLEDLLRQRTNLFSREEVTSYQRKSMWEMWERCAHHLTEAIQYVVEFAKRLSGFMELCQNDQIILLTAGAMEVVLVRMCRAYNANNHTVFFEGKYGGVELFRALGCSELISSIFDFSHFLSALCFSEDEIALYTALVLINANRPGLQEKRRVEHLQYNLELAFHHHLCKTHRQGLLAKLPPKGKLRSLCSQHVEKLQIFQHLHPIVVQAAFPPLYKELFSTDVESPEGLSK
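ROR gamma transcriptional activity was tracked as Gal4-UAS luciferase output in stably transfected Drosophila Schneider cells, with compound added 1 hr before 700 uM copper sulfate induction and a 20 hr ambient-temperature incubation.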
VP16 counter = VP16 counterscreen qHTS for inhibitors of ROR gamma transcriptional activity. Drosophila S2 Gal4-VP16 UAS-luciferase, luminescence, 20 h. Potency, µM (highest dose often 53.6 µM), inactives show at the top dose activity, negative = inhibition, usual class: inhibitors. 3.5% of 310,000 active. AID 2546, 2010;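 also: Gal4-VP16 expression switched on by copper sulfate through the metallothionein promoter; % is scaled to controls: 0 for no effect and ±100 for the full control effect; nearly all actives have a fitted effect of over 50% in size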
SW480 rereplic = A quantitative high throughput screen for small molecules that induce DNA re-replication in SW480 colon adenocarcinoma cells. Potency, µM (doses to about 46.1 µM), inactives show top-dose re-replication activation, hits mostly activators. 1.8% of 340,000 active. SW480 DNA re-replication, Hoechst DNA content imaging, 48 h; also: % of control where 0% means no effect; nearly all actives have a fitted effect of over 55% in size
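Readout is total intensity of Hoechst-stained nuclei, excited at 405 nm and collected at 500-530 nm. Compound treatment lasted 48 hr at 37 C in 5% CO2 before staining.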
Active calls of the source: *; [ ] = remark or other dose. Calls follow the shape of the dose curve; as a rule, active = well fitted curve in the direction sought with a large enough effect; inconclusive = small, poorly fitted or top-dose-only effect, or another doubt; inactive = no such curve, though single readings can be large; an effect the other way counts as inactive or inconclusive. Potency is read from the fitted curve at half-maximal effect.

What do the screens show for `O=[N+]([O-])c1cc(Cc2ccccc2)cc(C=Nc2ccc(N3CCOCC3)cc2)c1O`?
ELG1 repair inh: -7%; MCF10A rerep: inconclusive; RORg inh: inconclusive; VP16 counter: -15%; SW480 rereplic: -2%

How did COc1ccc(NC2=NCC(Cc3ccc(Br)cc3)S2)cc1 (stereo not given) do in these assays?
ELG1 repair inh: inconclusive; MCF10A rerep: inconclusive; RORg inh: inconclusive; VP16 counter: 3.5µM*; SW480 rereplic: inconclusive

How did Cc1ccc(/C=N\NC(=O)c2cncc(Br)c2)o1 do in these assays?
ELG1 repair inh: 9%; MCF10A rerep: -5%; RORg inh: 5µM*; VP16 counter: inconclusive; SW480 rereplic: -33%

What do the screens show for `COCCn1cnc2cc(C)c(C)cc21`?
ELG1 repair inh: -10%; MCF10A rerep: 2%; RORg inh: inconclusive; VP16 counter: 13%; SW480 rereplic: -7%

What do the screens show for `CCCN1CCC(=O)N([C@H](CSc2ccc(OC)cc2)CC(C)C)CC1`?
ELG1 repair inh: inconclusive; MCF10A rerep: 14%; RORg inh: -23%; VP16 counter: 4%; SW480 rereplic: -6%

How did Fc1ccc(CNC(=S)Nc2ccccc2Cl)cc1 do in these assays?
ELG1 repair inh: 0%; MCF10A rerep: -1%; RORg inh: 11µM*; VP16 counter: inconclusive; SW480 rereplic: -2%

What do the screens show for `O=C(NCCCN1CCOCC1)c1ccc2c(c1)N(Cc1ccccc1F)C(=O)c1ccccc1S2=O` (stereo not given)?
ELG1 repair inh: 5%; MCF10A rerep: 3%; RORg inh: 15%; VP16 counter: 7%; SW480 rereplic: 29%

What do the screens show for `COc1ccccc1N1CCN(S(=O)(=O)c2ccc3c(c2)n(C)c(=O)n3C)CC1`?
ELG1 repair inh: 9%; MCF10A rerep: -12%; RORg inh: 22%; VP16 counter: 2%; SW480 rereplic: -18%

Results for CCCC(O)(CCC)C(=O)NNc1ccccc1 ?
ELG1 repair inh: -11%; MCF10A rerep: 7%; RORg inh: 9%; VP16 counter: -2%; SW480 rereplic: 10%

What do the screens show for `O=C(NCCc1ccccc1F)c1ccc2c(c1)OCCO2`?
ELG1 repair inh: inconclusive; MCF10A rerep: 1%; RORg inh: 0.63µM*; VP16 counter: 0.79µM*; SW480 rereplic: -1%

How did O=C(NC(=S)N1CCN(Cc2ccc3c(c2)OCO3)CC1)c1ccc(Cl)cc1 do in these assays?
ELG1 repair inh: inconclusive; MCF10A rerep: inconclusive; RORg inh: 0.45µM*; VP16 counter: 0.63µM*; SW480 rereplic: 2%

Results for CS(=O)(=O)c1sc(C#N)c2c1C(=O)CC(c1ccccc1)C2 (stereo not given) ?
ELG1 repair inh: inconclusive; MCF10A rerep: inconclusive; RORg inh: 4.5µM*; VP16 counter: 4.5µM*; SW480 rereplic: 23%

How did O=S(=O)(N/N=C1\CCCc2ccccc21)c1ccccc1 do in these assays?
ELG1 repair inh: 18%; MCF10A rerep: 0%; SW480 rereplic: 0%

What do the screens show for `COc1ccc(C(=O)CC(=O)c2ccccc2O)cc1`?
ELG1 repair inh: inconclusive; MCF10A rerep: 12%; RORg inh: 7.9µM*; VP16 counter: 6.3µM*; SW480 rereplic: -4%

How did CC(Sc1nnc(COc2ccc(Cl)cc2)n1Cc1ccco1)C(=O)N1CCNC1=O (stereo not given) do in these assays?
ELG1 repair inh: -24%; MCF10A rerep: 11%; SW480 rereplic: -6%

How did C/C(=N\NC(=S)Nc1ccc(F)cc1)c1ccc2c(c1)OCCO2 do in these assays?
ELG1 repair inh: 9%; MCF10A rerep: 5.8µM*; RORg inh: 1.3µM*; VP16 counter: 4µM*; SW480 rereplic: inconclusive

How did CCOC(=O)N1CCN(C(=O)Cn2ccc3c(OC)cccc3c2=O)CC1 do in these assays?
ELG1 repair inh: -14%; MCF10A rerep: 2%; RORg inh: 5%; VP16 counter: -9%; SW480 rereplic: -6%

How did Cc1cccnc1NC(=S)NC(=O)/C=C/c1ccccc1 do in these assays?
ELG1 repair inh: 12%; MCF10A rerep: 2%; RORg inh: 4.5µM*; VP16 counter: 6.3µM*; SW480 rereplic: 17%

What do the screens show for `O=C(CN1N=C(c2ccc(Cl)cc2)CCC1=O)NCc1cccs1`?
ELG1 repair inh: 2%; RORg inh: 31%; VP16 counter: 5%

What do the screens show for `COCCCn1c(=O)c2sccc2n2c(CCCC(=O)NCc3ccc(OC)cc3)nnc12`?
ELG1 repair inh: 9%; MCF10A rerep: -2%; RORg inh: -8%; VP16 counter: 1%; SW480 rereplic: -13%

How did Cc1csc(NC(=O)c2cc(-c3ccco3)nc3ccccc23)n1 do in these assays?
ELG1 repair inh: 21µM*; MCF10A rerep: 26%; RORg inh: inconclusive; VP16 counter: inconclusive; SW480 rereplic: -4%

How did CCOC(=O)c1sc(N(Cc2ccccc2)C(=O)COC(=O)c2ccccc2O)nc1C do in these assays?
ELG1 repair inh: 23%; MCF10A rerep: -69%; RORg inh: 3%; VP16 counter: 0%; SW480 rereplic: -1%

How did CC(=O)Nc1ccc2nc(NC(=O)CCc3ccccc3)sc2c1 do in these assays?
ELG1 repair inh: 7%; MCF10A rerep: -4%; RORg inh: inconclusive; VP16 counter: inconclusive; SW480 rereplic: -18%

What do the screens show for `COc1ccccc1Nc1nc(N)nc(CSC(=S)N2CCN(c3ccccc3)CC2)n1`?
ELG1 repair inh: inconclusive; MCF10A rerep: -23%[9.22 µM]; RORg inh: -45%; VP16 counter: 6%; SW480 rereplic: -17%

What do the screens show for `CC(=O)Nc1ccc2c(c1)CN(c1cc(C)ccc1C)CO2`?
ELG1 repair inh: 0%; MCF10A rerep: -5%; RORg inh: inconclusive; VP16 counter: -14%

How did COc1ccc(C(=O)Nc2ccc(N3CCCC3)cc2)cc1Br do in these assays?
ELG1 repair inh: 26%; MCF10A rerep: -3%; RORg inh: -13%; VP16 counter: -3%; SW480 rereplic: -9%

What do the screens show for `Cc1ccc(OCC(=O)NC(=S)Nc2ccccn2)c(Br)c1`?
ELG1 repair inh: inconclusive; MCF10A rerep: 0%; RORg inh: 10µM*; VP16 counter: 11µM*; SW480 rereplic: 0%

What do the screens show for `O=C(Nc1ccccn1)c1ccco1`?
ELG1 repair inh: inconclusive; MCF10A rerep: 1%; RORg inh: 6%; VP16 counter: 3%; SW480 rereplic: 1%
